# Assay outcomes as filed in PubChem BioAssay.
# The list is not random: actives were taken first. Their share in the collection is about 19%.
# HT1080-NT tox: qHTS for induction of synthetic lethality in tumor cells producing 2HG: qHTS for the HT-1080-NT fibrosarcoma cell line. AID 686970, 2013. HT-1080-NT fibrosarcoma viability, CellTiter-Glo ATP luminescence, 48 h. hit rate 1.6% among 360,000. Potency, µM (doses to about 46.1 µM), actives largely listed as cytotoxic;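 note: NT is the 2HG producing partner of a matched IDH1 knockdown line; nearly all actives have a fitted effect of over 55% in size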
#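 Toxicity toward the 2HG-producing NT line was scored as %Activity, normalised to DMSO and no-cell wells, from CellTiter-Glo luminescence after 48 hours' treatment.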
# HT1080 IDH1KD tx: qHTS for induction of synthetic lethality in tumor cells producing 2HG: qHTS for the HT-1080-IDH1KD cell line; HT-1080 IDH1 knockdown viability, ATP luminescence, 48 h; Potency, µM (doses to about 46.1 µM), actives largely listed as cytotoxic; AID 686971, 2013; hit rate 2% among 360,000
#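 IDH1KD HT-1080 cells, 750/well, RPMI + 5% FBS; compound pinned after 2 h settling; 48 h, 37 °C; CellTiter-Glo luminescence; % activity normalised to DMSO and no-cell wells; curves fitted, classed by r2 and efficacy.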
# TDP1 cell CPT: qHTS for Inhibitors of human tyrosyl-DNA phosphodiesterase 1 (TDP1): qHTS in cells in presence of CPT. chicken DT40 Tdp1-/-;hTDP1 cells + 20 nM CPT, ATP luminescence, 48 h. Potency, µM (top dose mostly 46.2 µM), most hits filed as inhibitors. hit rate 12% among 420,000. AID 686979, 2013; note: nearly all actives have a fitted effect of over 55% in size
#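 Chicken DT40 Tdp1-/- cells complemented with human TDP1, 400 cells/well, exposed to compounds plus 20 nM camptothecin for at least 48 h at 37 C; viability read as ATP content by CellTiter-Glo luminescence.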
# DT40 TDP1 no CPT: qHTS for Inhibitors of human tyrosyl-DNA phosphodiesterase 1 (TDP1): qHTS in cells in absence of CPT. hit rate 15% among 420,000. DT40 Tdp1-/- hTDP1 cells, no CPT, ATP luminescence, 48 h. Potency, µM (titrated, usually from 46.2 µM), actives largely listed as inhibitors; note: nearly all actives have a fitted effect of over 55% in size
#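 Cells were dispensed at 400 per well, compounds added by pin tool, plates incubated ≥48 hr at 37 °C, then CellTiter-Glo added for 30 min at room temperature before luminescence reading. Line: DT40 Tdp1-/- complemented with hTDP1; camptothecin omitted.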
# IL1B secr inh: qHTS for Inhibitors of Inflammasome Signaling: IL-1-beta AlphaLISA Primary Screen; THP-1 LPS/ATP IL-1B secretion, AlphaLISA, 16 h; active compounds read low; activity change, % at 57.5 µM; hit rate 4.7% among 360,000; in the data active = activity change below about -50%; inconclusive = mostly about -30% to -49%
#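 Secreted IL-1B measured by AlphaLISA bead assay after 16 h compound exposure of THP-1 cells; compounds (final up to 57.5 uM) added 1 h before LPS (250 ng/mL) and ATP (1.25 mM) stimulation; lower signal means less secretion.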
# Hits are given with their value; - = inactive; ? = inconclusive; . = not tested or not shown; [ ] = remark or other dose. Unless noted, calls come from the whole dose curve; as a rule, active = well fitted curve in the direction sought with a large enough effect; inconclusive = small, poorly fitted or top-dose-only effect, or another doubt; inactive = no such curve, though single readings can be large; an effect the other way counts as inactive or inconclusive.
SMILES,HT1080-NT tox,HT1080 IDH1KD tx,TDP1 cell CPT,DT40 TDP1 no CPT,IL1B secr inh
O=[N+]([O-])c1ccc(COc2ccc(-c3[nH]ncc3-c3ccc(Cl)cc3)c(O)c2)cc1,?,23µM,?,23µM,-92
CCCCNC(=O)Cn1ncc2c(C)n(Cc3cccc(Cl)c3)c(C)c2c1=O,.,.,23µM,21µM,.
Cc1cccc(NC(=O)CCCC(=O)OC(C)C(=O)c2ccccc2)c1 (stereo unspecified),-,-,-,-,-
COc1cccc(N2CCN(S(=O)(=O)c3ccc4ccccc4c3)CC2)c1,-,-,?,?,-
Cc1cc(C)c(S(=O)(=O)c2ccccc2C)c(SCC(C)C)n1,-,-,?,23.1µM,-
COc1ccc(OC2C(=O)N(CCc3ccc(OC)c(OC)c3)C2c2ccc3c(c2)OCO3)cc1 (stereo unspecified),-,-,18µM,13µM,?
CC(Sc1ccccc1)C(=O)N1CCN(S(=O)(=O)c2ccc(Cl)cc2)CC1 (stereo unspecified),-,-,-,?,-
COc1cc(C(=O)N(CCCN(C)C)c2nc3c(OC)cccc3s2)cc(OC)c1OC,.,.,?,21µM,.
COc1cccc(-c2noc(CCCC(=O)NC3CCCC3)n2)c1,-,-,?,-,-
O=C(Nc1ccc(Br)cc1F)c1cnn2c1NC(=C1CC1)C=C2C(F)F,.,.,-,-,.
CCc1nc2c(OCc3ccccc3C)cccn2c1N(C)C(=O)c1ccco1,-,-,?,?,-
N=Nc1c(O)n(CC(=O)Nc2ccccc2)c2ccccc12,-,-,?,-,-
CC(=O)N1CCSc2ccc(S(=O)(=O)NCCc3ccc(C)cc3)cc21,-,-,23µM,21µM,?
Cc1nc(NCc2ccco2)c2c(C)c(C)sc2n1,5.6µM,2.8µM,2.1µM,1.8µM,-77
COc1cc(C(=O)N2CCN(S(=O)(=O)c3cccc(F)c3)CC2)ccc1OCC(=O)N1CCOCC1,-,-,-,-,-
Cc1ccc(NC(=O)c2c3c(nc4ccccc24)C(=O)N(C2CCCCC2)C3)cc1F,.,.,8.2µM,11.6µM,.
O=C(NN=Cc1cccc2ccccc12)C(=O)NN=Cc1cccc2ccccc12,-,-,?,14.6µM,-
Cc1cc(=O)n2c(nc3ccccc32)s1,-,-,-,-,-
CC(=O)/C(=C\c1ccccc1)CC(=O)O,.,.,-,-,.
O=C(CSc1ccc2nnc(CCNC(=O)c3ccccc3)n2n1)Nc1ccc(F)cc1F,-,-,-,-,-
CN(C)C(CNC(=O)c1cccc(S(=O)(=O)N2CCN(c3ccccc3)CC2)c1)c1ccccc1 (stereo unspecified),-,-,?,?,-
c1ccc(Nc2nc(N3CCCCC3)nc(N3CCNCC3)n2)cc1,?,?,29µM,18µM,-65
CN(CC(=O)Nc1ccc(F)cc1)C(=O)COC(=O)CCN1C(=O)C2CC=CCC2C1=O (stereo unspecified),-,-,-,-,-
CC1(C(=O)NS(=O)(=O)c2ccccc2Cl)CCN1C(=O)CC(c1ccccc1)c1ccccc1 (stereo unspecified),-,-,4.11µM,7.31µM,-
O=C(c1cccc(F)c1)N1CCCC(C(=O)N2CCN(c3ccccc3)CC2)C1 (stereo unspecified),-,-,-,?,.
SMILES,HT1080-NT tox,HT1080 IDH1KD tx,TDP1 cell CPT,DT40 TDP1 no CPT,IL1B secr inh
O=C1/C(=C/c2cccnc2)CC/C1=C\c1cccnc1,-,-,?,?,-87
C=CCN(CC=C)C(=S)NC(=O)/C=C/c1ccc(OC)cc1,-,-,-,-,-
NC(=S)N/N=C/c1ccccc1OC(=O)c1cc2ccccc2oc1=O,-,-,?,6.51µM,-
CCCc1nnc(SCC(=O)N2CCCCC2)n1CCCOC,-,-,-,-,-
O=C(Nc1ccc(-c2csnn2)cc1)C(Cl)(Cl)Cl,-,-,16.4µM,7.31µM,?
COc1ccc(NC(=O)Cn2c(=O)oc3cc(S(=O)(=O)N4CCCCCC4)ccc32)cc1OC,.,.,16µM,13µM,.
CC(Oc1ccc(Cl)cc1Cl)c1nc(-c2ccc(NC(=O)c3ccco3)cc2)no1 (stereo unspecified),-,-,23.1µM,16.4µM,-
COc1cc(/C=N/N2CCN(C3c4ccccc4-c4ccccc43)CC2)ccc1O,?,?,26µM,23µM,-
O=C1NC[C@H](CCCCN2C[C@H](Cc3ccccc3)N(Cc3ccccc3)C(=O)C2=O)N(CCC2CCCCC2)C1=O,-,-,-,18µM,-
Cc1ccc(NC(=O)c2nnn(-c3ccc4c(c3)OCCO4)c2N)cc1,-,-,?,?,-89.6
CC(C)Oc1ccc(C(=O)NN2C(=O)NC3(CCCCC3)C2=O)cc1,-,-,-,-,-
C(=N\Nc1nc(N2CCCCC2)nc(N2CCCCC2)n1)/c1c[nH]c2ccccc12,?,-,?,16µM,-60
Cc1ccc(C(=O)N/C(=C/c2ccc(Cl)cc2)C(=O)N2CCOCC2)cc1,-,-,-,-,-
O=C(Nc1nnc(CCc2ccccc2)s1)c1ccccc1F,-,-,-,-,-
COc1ccc(NC(=O)c2cc3c(=O)n(C)c4ccccc4c3s2)cc1OC,-,-,-,-,-
CC1CCCN(CCOc2ccc3ccccc3c2Br)C1 (stereo unspecified),20.6µM,18.4µM,?,?,-215.8
CC(=O)N(Cc1ccccc1)c1c(N)nc(N)[nH]c1=O,-,-,-,-,-102.9
CCOC(=O)c1ccc(NC(=O)CCc2c(C)nc3c(c(C)nn3C(C)(C)C)c2C)cc1,.,.,16.4µM,18.4µM,.
CCC(C(=O)NCCC(C)C)n1ccc2cc(S(=O)(=O)N3CCCCC3)ccc21 (stereo unspecified),?,?,13µM,8.2µM,-
CC1=CC2=C(C=O)C(=O)C(C)(O)C(O)C2=CO1 (stereo unspecified),?,-,?,?,-62
CCCN(CCC)C(=O)Cn1c(=O)n(-c2cccc(C(F)(F)F)c2)c(=O)c2c(C)c(C)sc21,.,.,23µM,21µM,.
Cc1ccc(NC(=O)C2CC(=O)N(C(C)C)C2)cc1C (stereo unspecified),-,-,-,-,-65
